Where “and” joins values, the source holds several entries; their conditions need not be identical. Identical values can stand only once. Inconclusive results are not listed. Where a call stands in place of a potency, no number is given. The source holds several records for some structures; these can differ, active in one and inactive in another. Unmarked numbers belong to inactive results. Calls of active or inactive are those of the source. Calls come from the whole dose curve; as a rule, active = well fitted curve in the direction sought with a large enough effect; inconclusive = small, poorly fitted or top-dose-only effect, or another doubt; inactive = no such curve, though single readings can be large; an effect the other way counts as inactive or inconclusive.
Tests used:
Es-2 = test: Primary qHTS to identify gynecologic anti-cancer compounds using libraries of approved drugs and bioactive compounds (AID 1345084); details: Gynecologic cancer cell panel viability, ATPlite luminescence, 48 h; series mostly up to 57.5 µM; note: nearly all actives have a fitted effect of over 55% in size
Procedure, shortened: (§1)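 Measured: luminescence after ATPlite addition (15 min, RT). Exposure: 48 h, 37 C, 5% CO2.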

HeLa = test: as above; details: Gynecologic cancer cell panel viability, ATPlite luminescence, 48 h; series mostly up to 57.5 µM
Procedure, shortened: as §1

Hek293T = test: as above; details: Gynecologic cancer cell panel viability, ATPlite luminescence, 48 h, control line for the selectivity index; series mostly up to 57.5 µM
Procedure, shortened: as §1

OV90 = test: as above; details: Gynecologic cancer cell panel viability, ATPlite luminescence, 48 h; series mostly up to 57.5 µM
Procedure, shortened: as §1

PA-1 = test: as above; details: Gynecologic cancer cell panel viability, ATPlite luminescence, 48 h; series mostly up to 57.5 µM
Procedure, shortened: as §1

SKOV3 = test: as above; details: Gynecologic cancer cell panel viability, ATPlite luminescence, 48 h; series mostly up to 57.5 µM
Procedure, shortened: as §1

Tov-21-G = test: as above; details: Gynecologic cancer cell panel viability, ATPlite luminescence, 48 h; series mostly up to 57.5 µM
Procedure, shortened: as §1

Tov112D = test: as above; details: Gynecologic cancer cell panel viability, ATPlite luminescence, 48 h; series mostly up to 57.5 µM
Procedure, shortened: as §1

[1] = Drug repurposing screens with cells derived from glioblastoma tumor samples (AID 1345199); details: GBM patient neurospheres viability, ATP luminescence, 48 h; note: nearly all actives have a fitted effect of over 40% in size
Procedure, shortened: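 Primary testing used CD133+ neurospheres from four GBM patients, seven concentrations, 48 h exposure and ATP-based viability; confirmation added three slower-growing patient lines.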

JEG-3 = test: Primary qHTS to identify gynecologic anti-cancer compounds using libraries of approved drugs and bioactive compounds (AID 1345084); details: Gynecologic cancer cell panel viability, ATPlite luminescence, 48 h; series mostly up to 57.5 µM; note: nearly all actives have a fitted effect of over 55% in size
Procedure, shortened: as §1

[2] = at 45.9 µM (top of the series), tumour line B
[3] = at 45.9 µM (top of the series), tumour line D
[4] = at 46 µM (top of the series), tumour line A
Potency is the fitted concentration of half-maximal effect.

SMILES	Potency (Es-2)	Potency (HeLa)	Potency (Hek293T)	Potency (OV90)	Potency (PA-1)	Potency (SKOV3)	Potency (Tov-21-G)	Potency (Tov112D)	activity, negative = cell killing [1, 2]	activity, negative = cell killing [1, 3]	activity, negative = cell killing ([1]; at 21.2 µM (top of the series), tumour line B) [%]	activity, negative = cell killing ([1]; at 21.2 µM (top of the series), tumour line D) [%]	Potency (JEG-3)	Potency ([1]; tumour line A)	activity, negative = cell killing [1, 4] [%]	activity, negative = cell killing ([1]; at 91.6 µM (top of the series), tumour line B) [%]	activity, negative = cell killing ([1]; at 91.6 µM (top of the series), tumour line D) [%]
C[C@H]1O[C@@H](O[C@H]2[C@@H](O)C[C@H](O[C@H]3[C@@H](O)C[C@H](O[C@H]4CC[C@@]5(C)[C@H](CC[C@@H]6[C@@H]5CC[C@]5(C)[C@@H](C7=CC(=O)OC7)CC[C@]65O)C4)O[C@@H]3C)O[C@@H]2C)C[C@H](O)[C@@H]1O	282 nM (active) and 100 nM (active)	282 nM (active) and 89.1 nM (active)	282 nM (active) and 224 nM (active)	0.708 µM (active)	282 nM (active) and 126 nM (active)	251 nM (active) and 112 nM (active)	112 nM (active) and 100 nM (active)	0.0891 µM (active)	–	–	–	–	–	–	–	–	–
NCC(O)c1ccc(O)cc1 (centres undefined)	inactive	inactive	inactive	inactive	inactive	inactive	inactive	inactive	-12.4%	-9.81%	–	–	–	–	–	–	–
CN(C)[C@@H]1C(=O)C(C(N)=O)=C(O)[C@@]2(O)C(=O)C3=C(O)c4c(O)cccc4[C@@](C)(O)[C@H]3C[C@@H]12	inactive	inactive	inactive	inactive	inactive	inactive	inactive	inactive	–	–	-16.2	-21.5	–	–	–	–	–
C[C@]12C/C(=C/O)C(=O)C[C@@H]1CC[C@@H]1[C@@H]2CC[C@@]2(C)[C@H]1CC[C@]2(C)O	inactive	inactive	inactive	inactive	inactive	inactive	inactive	inactive	-10.4%	-15.9%	–	–	–	–	–	–	–
CCC(=O)C(CC(C)N(C)C)(c1ccccc1)c1ccccc1 (centres undefined)	inactive	inactive	inactive	–	inactive	–	inactive	inactive	–	–	–	–	inactive	–	–	–	–
CC(C)NCC(O)c1ccccc1Cl (centres undefined)	inactive	inactive	inactive	inactive	inactive	inactive	inactive	inactive	-16.7%	-18.1%	–	–	–	–	–	–	–
CN1C(=S)CN=C(c2ccccc2)c2cc(Cl)ccc21	inactive	inactive	inactive	inactive	inactive	inactive	inactive	inactive	-24.8%	-20.4%	–	–	–	–	–	–	–
CCCC(C)(COC(N)=O)COC(=O)NC(C)C (centres undefined)	inactive	inactive	inactive	inactive	inactive	inactive	inactive	inactive	-7.57%	-17.6%	–	–	–	–	–	–	–
COC[C@H]1OC(=O)c2coc3c2[C@@]1(C)C1=C(C3=O)C2CCC(=O)[C@@]2(C)C[C@H]1OC(C)=O (some centres undefined)	inactive	inactive	inactive	inactive	–	–	inactive	inactive	–	–	–	–	inactive	–	–	–	–
CCC1(C2=NCCN2)Cc2ccccc2O1 (centres undefined)	inactive	inactive	inactive	inactive	inactive	inactive	inactive	inactive	-22.3%	-18%	–	–	inactive	7.08 µM (active)	–	–	–
CC(C)CC(N(C)C)C1(c2ccc(Cl)cc2)CCC1 (centres undefined)	inactive	inactive	inactive	inactive	inactive	–	inactive	inactive	-27.3%	-16.7%	–	–	inactive	–	-28.1	–	–
C#CCN(C)[C@H](C)Cc1ccccc1	inactive	inactive	inactive	inactive	inactive	–	inactive	inactive	-10.5%	-14.3%	–	–	inactive	–	-47.6	–	–
Cc1ccc(-c2nc3ccc(C)cn3c2CC(=O)N(C)C)cc1	inactive	inactive	inactive	inactive	inactive	inactive	inactive	inactive	-10.9%	2.33%	–	–	inactive	–	-24.8	–	–
CC[N+]1(C)CCCC(OC(=O)C(O)(c2ccccc2)c2ccccc2)C1 (centres undefined)	inactive	inactive	inactive	–	inactive	inactive	inactive	inactive	-10.4%	-8.99%	–	–	inactive	–	–	–	–
c1ccc2c(c1)Nc1ccccc1S2	inactive	inactive	inactive	inactive	inactive	inactive	inactive	inactive	-14.1%	-9.6%	–	–	–	31.6 µM (active)	–	-11.1	-20.1
c1ccc2c(c1)OCC(C1=NCCN1)O2 (centres undefined)	–	–	28.2 µM (active)	–	15.8 µM (active)	–	15.8 µM (active)	–	–	–	–	–	–	–	–	–	–
N[C@@H](Cc1ccc(Oc2cc(I)c(O)c(I)c2)c(I)c1)C(=O)O	inactive	inactive	inactive	inactive	inactive	inactive	inactive	inactive	-6.2%	-17.5%	–	–	–	–	-27.6	–	–
C=C1C[C@@H]2[C@H](CC[C@]3(C)C(=O)CC[C@@H]23)[C@@]2(C)C=CC(=O)C=C12	–	inactive	–	–	–	inactive	–	inactive	–	–	–	–	–	12.6 µM (active)	–	–	–
CC(=O)Nc1cc([As](=O)(O)O)ccc1O	inactive	inactive	–	inactive	inactive	inactive	inactive	inactive	-26.4%	-5.27%	–	–	–	–	–	–	–
OCCOc1ccccc1	inactive	inactive	inactive	inactive	inactive	inactive	inactive	inactive	3.03% and -11.2%	-21.5% and 1.35%	–	–	–	–	-19.1	–	–

From PubChem BioAssay (NCATS)
